From PubChem BioAssay come the findings set out here.

The nature of assay [1]: stimulators of insulin release from INS-1E, primary screen, cell-based, 5 mM glucose, NPC library (AID 1117329;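 active means compound raises insulin release from rat beta cells at 5 mM glucose, no numeric limit stated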). Particulars: rat INS-1E insulin secretion, at 10 µM, stronger effect = higher value.
Assay [2] in a line: growth inhibition of GSK3B-pretreated HCT116 cells – cell-based, CellTiter-Glo, 0.2 to 20 µM (AID 1117336;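 active means compounds lowering colon cancer cell viability after pretreatment blocking the GSK3B kinase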). Particulars: HCT116 viability after GSK3B inhibitor, at 20 µM, stronger effect = higher value.
Assay [3] in a line: inhibition of endothelial tube formation, primary screen, imaging, VEGF stimulated, CD31 staining, tube area, NPC library (AID 1117340;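 active means compound that reduces growth-factor-driven endothelial tube area in a mixed cell culture, no cutoff stated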). Particulars: VEGF-stimulated ADSC/ECFC co-culture, at 10 µM, stronger effect = higher value.
Assay [4] in a line: glucagon-like peptide 1 release enhancers, primary assay, NCI-H716 cell line, NPC library (AID 1117341;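 active means compound raises GLP1 secretion from the human gut endocrine cells, with no numeric limit stated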). Particulars: NCI-H716 cells, at 10 µM, stronger effect = higher value.
Assay [5] can be described thus: HCT116 colon cancer cell growth inhibition, primary screen, CellTiter-Glo luminescence, NPC library (AID 1117342;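 active means compounds that lower survival of HCT116 colon cancer cells in the luminescence readout, no numeric limit stated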). As to conditions: at 20 µM (top of the series). For orientation: In ATP-based viability assays light output follows the ATP content of the culture.
Assay [6] can be described thus: CellTiter-Glo luminescent readout of SW480 viability loss, NPC library primary (AID 1117343;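 active means compounds that lower viability of the colon cancer cells in the luminescence readout, with no numeric limit stated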). Particulars: CellTiter-Glo luminescence; at 20 µM (top of the series) unless noted.
Assay [7] can be described thus: decreased DLD-1 cellular survival, CellTiter-Glo luminescent readout, NPC compound collection, primary HTS (AID 1117346;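 active means compounds that lower survival of DLD-1 colon cancer cells in the luminescence readout, no cutoff given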). As to conditions: DLD-1 viability, CellTiter-Glo luminescence; at 20 µM (top of the series).
Assay [8] is described as follows: modulation of C. elegans fzo-1 (AID 1259413; call rule not given here;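 further: fzo-1 mutant C. elegans worms in liquid wells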). As to conditions: C. elegans fzo-1 modulator screen, mean read-out; stronger effect = higher value.
The nature of assay [9]: differential killing of epithelial or mesenchymal cells, primary screen, imaging, PC-3E GFP, TEM4-18 mCherry, co-culture (AID 1345086;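 active means compounds killing one labelled cell type while sparing the other, by normalised counts and ratio limits, not self-fluorescent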;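 on all read-outs here: cells exposed to compound for 72 h before imaging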;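 on red/green cell ratio (normalised): normalised mesenchymal count divided by normalised epithelial count so high means epithelial killing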). As to conditions: imaging cell counts, at 1 µM; for red/green cell ratio (normalised): actives lie on both sides, counts scaled to control wells, 1 = unselective.
Assay [10] in a line: survival rescue of mitochondrial mutant cells in low glucose, primary screen, MELAS cybrids, Rieske KO mouse fibroblasts, CellTiter-Glo (AID 1508586;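 active means mean z-score across replicates of 1.96 or higher in either the MELAS or the Rieske mutant cell line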;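 further: z relative to plate mean and SD of compound and empty wells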).
Assay [11] deals with NAD(+) hydrolase SARM1 (Homo sapiens) (UniProt Q6SZW1). Nature of the assay: SARM1 TIR NADase inhibitors, cell lysate, NAD-Glo luminescence (AID 1508614;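 active means compound whose remaining NAD level is above about 45 nM, limit read from the data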). Particulars: SAM-TIR HEK293T lysate NADase, at 1 µM, stronger effect = higher value.
The target of assay [12] is Mitogen-activated protein kinase 7 (Homo sapiens) (UniProt Q13164). Nature of the assay: ERK5 transactivation activators in reporter cells, primary screen, cell-based, HTS (AID 1508626;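 active means luciferase signal above three times the same-plate solvent-only control wells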;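 further: luciferase driven by Gal4-ERK5 fusion binding five Gal4 sites before minimal TATA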). As to conditions: HeLa Gal4-ERK5 transactivation, 18 h, at 5 µM, stronger effect = higher value.
Assay [13] is described as follows: viability rescue of complex I mutant cybrids, primary screen, cell-based, galactose medium, ATP luminescence (AID 1645843).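 Further: positive z means more ATP and so rescue of galactose-driven cybrid death.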 As to conditions: complex I mutant cybrid cells, 72 h, stronger effect = higher value.
Assay [14] has as its target 6-phosphogluconate dehydrogenase, decarboxylating (Homo sapiens) (UniProt P52209). In words: 6PGD enzyme inhibitors, primary screen, biochemical, human, recombinant enzyme, NADPH absorbance (AID 1159550;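 active means at least 20% inhibition of 6-phosphogluconate dehydrogenase activity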). As to conditions: recombinant 6PGD, NADPH absorbance 341 nm; at 10 µM; stronger effect = higher value.
The nature of assay [15]: sensitizers of A549 cells to miR-34 induction, primary screen, imaging, A549 dox-inducible miR-34, nuclei and caspase counts (AID 1347080;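 active means compounds whose cell count with miR-34 switched on is under 0.7 times the count with it off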). Particulars: A549 miR-34 inducible, Hoechst nuclei count, 48 h.
The nature of assay [16]: liver-stage malaria parasite growth inhibition, primary screen, cell-based, HepG2, luciferase luminescence, HepG2 viability (AID 624349; in the data active means parasite load remaining mostly below about 12%, no sharp cut-off; inactive means mostly above about 10%;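 further: 100% = mean of DMSO negative control wells on the same plate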). Particulars: P. berghei liver stage in HepG2, luciferase luminescence, concentration not given here; parasite load remaining: stronger effect = lower value; viability: measured here: HepG2 viability without parasites.
Assay [17] deals with Hepatitis C virus NS3 helicase. In words: HCV NS3 helicase inhibitors, primary screen, biochemical, fluorescence polarization, NIH Clinical Collection (AID 743270; call rule not given here). Particulars: NS3 helicase binding to Cy5-dT15 DNA, stronger effect = higher value, concentration not given here.
Setting [18] is: measured here: epithelial PC-3E GFP cell survival.
[19] abbreviates: measured here: mesenchymal TEM4-18 mCherry cell survival.
Setting [20] is: MELAS cybrid survival, CellTiter-Glo 48 h, stronger effect = higher value.
Setting [21] is: Rieske KO mouse fibroblast survival, CellTiter-Glo 72 h.
Setting [22] is: measured here: total cells without miR-34 induction.

Molecules are shown by their SMILES. Values joined by “and” are separate entries in the source; they are usually repeats but may differ in a detail not shown here. Equal entries are not always repeated. Active and inactive are the calls of the source.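 How the source made its calls, unless noted: active means z-score of at least 1.8 in each of two replicates, scored against plate mean and spread of sample wells; inactive means the rest.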

Chain of Mitogen-activated protein kinase 7 (Homo sapiens) (Q13164 whole entry, looked up, the tested form may be a part): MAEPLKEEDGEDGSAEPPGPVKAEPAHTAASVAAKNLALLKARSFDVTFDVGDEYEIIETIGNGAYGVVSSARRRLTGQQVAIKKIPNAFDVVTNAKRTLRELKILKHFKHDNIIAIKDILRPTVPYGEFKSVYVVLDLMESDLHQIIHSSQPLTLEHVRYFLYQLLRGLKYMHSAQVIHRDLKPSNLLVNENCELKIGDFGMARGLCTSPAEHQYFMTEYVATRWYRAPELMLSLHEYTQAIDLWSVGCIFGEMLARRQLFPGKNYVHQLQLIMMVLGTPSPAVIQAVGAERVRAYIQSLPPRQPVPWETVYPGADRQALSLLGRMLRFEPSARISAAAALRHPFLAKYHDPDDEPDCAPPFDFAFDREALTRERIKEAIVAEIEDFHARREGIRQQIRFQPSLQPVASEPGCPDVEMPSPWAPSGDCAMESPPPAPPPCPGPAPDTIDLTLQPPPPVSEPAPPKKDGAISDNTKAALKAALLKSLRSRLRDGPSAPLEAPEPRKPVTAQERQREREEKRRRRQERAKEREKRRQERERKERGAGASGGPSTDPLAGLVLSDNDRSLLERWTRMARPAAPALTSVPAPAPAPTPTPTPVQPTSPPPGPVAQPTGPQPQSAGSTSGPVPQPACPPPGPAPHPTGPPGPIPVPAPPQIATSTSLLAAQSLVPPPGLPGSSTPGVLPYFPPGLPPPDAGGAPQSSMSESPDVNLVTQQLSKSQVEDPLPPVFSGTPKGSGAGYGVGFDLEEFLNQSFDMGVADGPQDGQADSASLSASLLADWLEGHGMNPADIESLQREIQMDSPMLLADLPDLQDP
Chain of NAD(+) hydrolase SARM1 (Homo sapiens) (Q6SZW1 whole entry, looked up, the tested form may be a part): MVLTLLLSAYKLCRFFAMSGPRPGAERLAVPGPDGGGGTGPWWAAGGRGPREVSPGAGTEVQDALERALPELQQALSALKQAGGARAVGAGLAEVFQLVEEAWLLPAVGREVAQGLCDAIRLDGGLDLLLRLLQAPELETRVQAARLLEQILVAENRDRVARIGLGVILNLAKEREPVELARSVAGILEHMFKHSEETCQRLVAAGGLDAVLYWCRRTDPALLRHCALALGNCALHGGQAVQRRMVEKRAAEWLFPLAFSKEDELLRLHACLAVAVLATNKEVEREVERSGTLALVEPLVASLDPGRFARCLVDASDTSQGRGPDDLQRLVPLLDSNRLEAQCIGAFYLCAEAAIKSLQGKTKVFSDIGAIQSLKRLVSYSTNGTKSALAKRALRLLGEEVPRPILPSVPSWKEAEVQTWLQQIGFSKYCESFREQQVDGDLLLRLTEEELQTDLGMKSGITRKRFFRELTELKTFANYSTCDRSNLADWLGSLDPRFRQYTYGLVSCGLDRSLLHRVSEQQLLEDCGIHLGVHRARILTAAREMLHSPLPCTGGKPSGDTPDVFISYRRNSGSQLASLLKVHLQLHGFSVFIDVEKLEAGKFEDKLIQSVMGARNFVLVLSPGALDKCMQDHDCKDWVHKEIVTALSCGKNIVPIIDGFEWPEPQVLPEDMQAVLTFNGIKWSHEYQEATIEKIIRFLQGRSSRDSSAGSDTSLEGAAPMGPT
Chain of 6-phosphogluconate dehydrogenase, decarboxylating (Homo sapiens) (P52209 whole entry, looked up): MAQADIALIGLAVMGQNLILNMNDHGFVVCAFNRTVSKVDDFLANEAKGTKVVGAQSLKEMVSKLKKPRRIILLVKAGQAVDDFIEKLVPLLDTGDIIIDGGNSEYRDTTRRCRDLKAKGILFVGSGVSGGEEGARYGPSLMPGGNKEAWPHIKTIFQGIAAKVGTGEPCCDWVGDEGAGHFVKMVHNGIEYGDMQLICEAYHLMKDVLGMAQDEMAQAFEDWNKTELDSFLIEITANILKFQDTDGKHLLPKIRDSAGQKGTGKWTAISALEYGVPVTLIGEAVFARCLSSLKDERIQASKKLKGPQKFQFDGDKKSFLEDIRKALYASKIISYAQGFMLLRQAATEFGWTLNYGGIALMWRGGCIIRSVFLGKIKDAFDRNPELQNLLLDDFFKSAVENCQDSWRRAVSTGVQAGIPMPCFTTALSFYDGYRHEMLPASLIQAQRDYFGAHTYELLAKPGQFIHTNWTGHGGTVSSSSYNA

For `Clc1ccccc1CN1CCc2sccc2C1`, in [1], the insulin secretion stimulation was -2.1% (inactive). Besides, the viability decrease in assay [2] is 13.8% (inactive). Moreover, in assay [3], the tube area decrease is 5.4% (inactive). The GLP1 secretion stimulation in assay [4] is -2.6% (inactive). The inhibition of viability in assay [5] is 3.9% (inactive). The viability decrease (inhibition) in assay [6] was 70.5% (active); in [7], 32.4% (inactive). Also, in [8], the mean signal is 271 (inactive). Further, the red/green cell ratio (normalised) in [9] is 0.9 (inactive). Moreover, the normalised cell number turned out to be 1.03 in assay [9] (setting [18]) and 0.94 in assay [9] (setting [19]). Further, the z-score in assay [10] (setting [20]) is 0.708 (inactive) and -0.623 (inactive); in [10] (setting [21]) it was 0.315 and 0.0692; in [13], -1.11 (inactive) and 0.17 (inactive). The remaining NAD in assay [11] was 10 nM (inactive). Also, the luciferase signal in assay [12] is 52 AU (inactive).
With `CN(C)C(=N)N=C(N)N`, in [1], the insulin secretion stimulation was -2.3% (inactive). Moreover, the viability decrease in [2] is -7% (inactive). Also, the tube area decrease in assay [3] was -11.5% (inactive). Besides, in [4], the GLP1 secretion stimulation is 3.1% (inactive). The inhibition of viability in [5] was -25.7% (inactive). Also, the viability decrease (inhibition) was 17% (inactive) in assay [6] and -1.55% (inactive) in assay [7]. In addition, the inhibition (commonly the change of the read-out against control, counted positive when it falls) in assay [14] was 10.4% (inactive). In assay [9], the red/green cell ratio (normalised) was 0.72 (inactive). For the same molecule, the normalised cell number in assay [9] (setting [18]) amounted to 1.31; in assay [9] (setting [19]), 0.95. Further, the fold change is 0.831 (inactive) and 0.956 (inactive) and 0.958 (inactive) in assay [15] (stronger effect = lower value, cell number ratio, induced over uninduced); 1.13 and 2.95 and 0.938 in [15] (measured here: relative caspase fold change +Dox/-Dox). Also, the cell count was 7440 and 12900 and 10500 in assay [15] (measured here: total cells with miR-34 induction, stronger effect = lower value); 8950 and 13500 and 10900 in [15] (setting [22]). Further, the z-score in assay [10] (setting [20]) is -0.356 (inactive) and 0.193 (inactive); in assay [10] (setting [21]) it was 0.0508 and -0.797; in assay [13], 0.78 (inactive). Moreover, in assay [11], the remaining NAD is 10 nM (inactive). In addition, the luciferase signal in [12] was 508 AU (active).
Consider `O=C(NCC1CCCCN1)c1cc(OCC(F)(F)F)ccc1OCC(F)(F)F` (configuration not stated), for which the parasite load remaining in assay [16] is -2.69% (inactive) and 85.7% (inactive) and 46.8% (inactive). Besides, the viability (as a rule, a read-out of living cells in per cent, often relative to untreated cells) in assay [16] was 26.8% and 98.2% and 100%. Further, the inhibition in [17] is -15% (inactive). Further, in assay [1], the insulin secretion stimulation was 3.7% (inactive). Besides, the viability decrease in [2] was -3.9% (inactive). Also, the tube area decrease in [3] was -3.2% (inactive). The GLP1 secretion stimulation in [4] was 1.7% (inactive). Further, in assay [5], the inhibition of viability is 21.7% (inactive). The viability decrease (inhibition) was 1.6% (inactive) in assay [6] and -7.6% (inactive) in assay [7]. In addition, in assay [8], the mean signal was 257 (inactive). The z-score was -0.524 (inactive) and 0.18 (inactive) in assay [10] (setting [20]); 0.614 and 0.91 in [10] (setting [21]); -1.51 (inactive) and -0.39 (inactive) and 0.37 (inactive) in assay [13]. Further, the luciferase signal in assay [12] was 68 AU (inactive).
For `CC(=O)OC1CCC2(C)C(CC(OC(C)=O)C3(C)C2CCC2(C)C(c4ccoc4)OC(=O)C4OC423)C1(C)C` (configuration not stated), in [14], the inhibition is -7.87% (inactive).
As to `C[N+]1(C)CCC(OC(=O)C(O)(c2ccccc2)C2CCCC2)C1` (configuration not stated), the inhibition in assay [17] was 2.77% (inactive) and 0.45% (inactive). Besides, the insulin secretion stimulation in assay [1] is 1.8% (inactive). Further, the viability decrease in [2] is -4% (inactive). Moreover, the tube area decrease in assay [3] is -0.8% (inactive). The GLP1 secretion stimulation in [4] was -0.5% (inactive). Besides, in assay [5], the inhibition of viability was 11.3% (inactive). The viability decrease (inhibition) in assay [6] is -15.2% (inactive); in assay [7], 2% (inactive). In addition, in assay [8], the mean signal was 254 (inactive). The red/green cell ratio (normalised) in assay [9] is 0.8 (inactive). Moreover, the normalised cell number in [9] (setting [18]) amounted to 1.28; in [9] (setting [19]), 1.02. The cell count in assay [15] (setting [22]) was 11400 and 10400 and 13800. Moreover, the z-score in assay [10] (setting [20]) is 0.599 (inactive); in [10] (setting [21]), 0.684; in assay [13], 0.385 (inactive) and 0.61 (inactive). In assay [11], the remaining NAD is 10 nM (inactive).
Turning to `CC(C)/C(O)=C1/C(=O)O[C@@H](c2ccoc2)[C@]2(C)C(O)[C@@H](O)[C@@]34OC5(C)OC67CC(C)(C(O)[C@]6(O)[C@@H](O)[C@]3(O5)C12)[C@H](CC(=O)O)[C@]74C` (some centres not stated), the inhibition in assay [14] is 16.8% (inactive).
Consider `CC(=O)O[C@H]1C[C@@H](OC(C)=O)C(C)(C)[C@@H]2C[C@@H](O)[C@@]3(C)[C@H](CC[C@]4(C)[C@@H](c5ccoc5)OC(=O)[C@H]5O[C@@]534)[C@@]12C`, for which the inhibition in assay [14] was 13.5% (inactive).
Consider `COc1ccc2c(c1)[C@@]1(C)CC[C@@H](O)C[C@@H]1CC2`, for which, in [14], the inhibition is 13.3% (inactive).
